# In PubChem BioAssay (NCATS):
# Results filed as inconclusive are left out. Activity calls are given as the source filed them. Calls follow the shape of the dose curve; as a rule, active = well fitted cell-killing curve with a large enough effect; inconclusive = small, poorly fitted or top-dose-only effect, or effect the other way; inactive = flat fitted curve, though single readings scatter. Where a SMILES comes first, the peptide text is derived from it. [ ]: non-standard residue; d: D form. ξ: configuration not given here. ξPhe(βξ-Me) = CC(c1ccccc1)C(N)C(=O)O; GABA = NCCCC(=O)O
# System: PA-1
# Experiment: Primary qHTS to identify gynecologic anti-cancer compounds using libraries of approved drugs and bioactive compounds (AID 1345084); also: nearly all actives have a fitted effect of over 55% in size
# Details: Gynecologic cancer cell panel viability, ATPlite luminescence, 48 h; series mostly up to 57.5 µM; activity change, negative = cytotoxicity: at the top concentration
# Outline: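 Cells, 1,000 per well, plated 16 h, then exposed 48 h at 37 C to compounds. Viability by ATPlite luminescence after 15 min at room temperature.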
# % is scaled to controls: 0 for no effect and ±100 for the full control effect; potency is read from the fitted curve at half-maximal effect.
SMILES,"activity change, negative = cytotoxicity",Potency
COC(=O)C1C(CC(C)=O)C=CC(O)C12Oc1cc(C)cc(O)c1C2=O (configuration not stated),2.23% [at 38.5 µM] (inactive),
CC1(C)CCC[C@@]2(C)[C@H]1[C@H](O)C=C1COC(=O)[C@@]12O,-4.89% (inactive),
O=C(O)Cc1nn(Cc2nc3cc(C(F)(F)F)ccc3s2)c(=O)c2nccnc12,-0.261% (inactive),
CC1CCC2(C(=O)OC3OC(CO)C(O)C(O)C3O)CCC3(C(=O)O)C(=CCC4C5(C)CCC(OC6OC(C)C(O)C(O)C6O)C(C)(C)C5CCC43C)C2C1C (configuration not stated),1.21% [at 25.3 µM] (inactive),
CC(CO[C@@H]1O[C@H](COC(=O)/C=C/c2ccc(O)c(O)c2)[C@@H](O)[C@H](O)[C@H]1O)C1(O)COC(=O)C1 (some centres not stated),21.8% [at 25.3 µM] (inactive),
CCCCN(CCCC)C(=O)CN1C[C@H](c2ccc3c(c2)OCO3)[C@@H](C(=O)O)[C@@H]1c1ccc(OC)cc1,7.1% (inactive),
CC(C)C(=O)O[C@@H]1[C@@H](O)[C@@H](O[C@H]2O[C@H](CO)[C@@H](O)[C@H](O)[C@H]2O)O[C@H](CO)[C@H]1O,7.33% [at 25.3 µM] (inactive),
CCc1c(CC(N)=O)c2cc(OCCCP(=O)(O)O)ccc2n1Cc1ccccc1,9.72% (inactive),
COc1ccc(C[C@H](N)C(=O)N[C@H]2[C@@H](O)[C@H](n3cnc4c(N(C)C)ncnc43)O[C@@H]2CO)cc1,,0.708 µM (active)
COC(=O)C1=CO[C@@H](O[C@@H]2O[C@H](CO)[C@@H](O)[C@H](O)[C@H]2O)[C@@H]2[C@@H](C(=O)OC)[C@@H](O)C(O)[C@H]12 (some centres not stated),-0.403% [at 25.3 µM] (inactive),
CC(C)CC1NC(=O)C(C(C)c2ccccc2)NC(=O)C(C(C)C)NC(=O)C(C)NC(=O)CCCNC(=O)C(Cc2c[nH]c3ccccc23)NC(=O)C(C)NC1=O (stereo not drawn) (cyclo([GABA]AV[ξPhe(βξ-Me)]LAW); configuration not given here),0.228% [at 25.3 µM] (inactive),
C=C1CCC2C(C)(C)C(O)CCC2(C)C1CCC(C)CCOC(=O)CCC(=O)O (configuration not stated),-4.57% [at 25.3 µM] (inactive),
COc1cc(C)c(C(=O)O[C@H]2[C@@H](O)[C@H](n3ccc(=O)[nH]c3=O)O[C@@H]2CO)c(OC)c1,-2.76% [at 25.3 µM] (inactive),
COC(=O)C1=COC(O[C@@H]2O[C@H](CO)[C@@H](O)[C@H](O)[C@H]2O)/C(=C\COC(=O)c2ccc(OC3OC(CO)C(O)C(O)C3O)c(OC)c2)C1CC(=O)OCCc1ccc(O)cc1 (some centres not stated),-0.972% [at 11.6 µM] (inactive),
COc1cc(CC(COC2OC(CO)C(O)C(O)C2O)c2cc(/C=C/CO)cc(OC)c2O)ccc1O (configuration not stated),12.7% [at 25.3 µM] (inactive),
O=C1N(CC2CCCCN2)CCN1c1ccccc1 (configuration not stated),1.98% (inactive),
CCCOc1ccn2c(C(C)=O)cc(-c3ccccc3S(C)(=O)=O)c2c1,3.33% (inactive),
COc1cc(/C=C/C(=O)O[C@H]2[C@H](O)[C@@H](CO)O[C@@]2(CO)O[C@H]2O[C@H](COC(=O)c3ccc(O)cc3)[C@@H](O)[C@H](O)[C@H]2O)cc(OC)c1OC,-4.81% [at 25.3 µM] (inactive),
OC[C@H]1O[C@@H](n2cnc3c2NC=NC[C@H]3O)C[C@@H]1O,-0.672% (inactive),
CCCCS(=O)(=O)Nc1ncnc(OCCOc2ncc(Br)cn2)c1-c1ccc(Br)cc1,18.4% (inactive),
CC/C=C/CC1=C(CCCCCCCC(=O)O)CCC1=O,6.35% (inactive),
FC(F)(F)c1cc(C(F)(F)F)c2ccc3nc(-c4nnco4)cn3c2n1,-0.266% (inactive),
C[C@@H]1O[C@@H](OC[C@H]2O[C@@H](OCC3CCC4CC3C4(C)C)[C@H](O)[C@@H](O)[C@@H]2O)[C@H](O)[C@H](O)[C@H]1O (some centres not stated),17.4% [at 25.3 µM] (inactive),
O=C1[C@H](O[C@@H]2O[C@H](CO)[C@@H](O)[C@H](O)[C@H]2O)Oc2ccccc2N1O,8.09% [at 38.5 µM] (inactive),
C[C@@H]1O[C@@H](O[C@H]2[C@H](OC(=O)[C@]34CCC(C)(C)C[C@H]3C3=CCC5[C@@]6(C)C[C@H](O)[C@H](O[C@@H]7O[C@H](CO[C@@H]8OC[C@H](O)[C@H](O)[C@H]8O)[C@@H](O)[C@H](O)[C@H]7O)C(C)(C)C6CC[C@@]5(C)[C@]3(C)C[C@H]4O)OC[C@@H](O)[C@@H]2O)[C@H](O)[C@H](O[C@@H]2OC[C@](O)(CO)[C@H]2O)[C@H]1O[C@@H]1OC[C@H](O)[C@H](O[C@@H]2OC[C@@H](O)[C@H](O)[C@H]2O)[C@H]1O (some centres not stated),9.54% [at 6.55 µM] (inactive),
COC(=O)C1C(c2ccc(O)cc2)C(C(=O)OC)C1c1ccc(O)cc1 (configuration not stated),-3.42% [at 38.5 µM] (inactive),
CCN[C@@H]1C[C@H](N)[C@@H](O[C@H]2OC(CN)=CC[C@H]2N)[C@H](O)[C@H]1O[C@H]1OC[C@](C)(O)[C@H](NC)[C@H]1O,,inactive
